Structures are written as SMILES. In all, about 16,000 compounds went through this assay and about 120 (0.75%) were called active. Entries that show only a call come without a potency. Inconclusive results (about 4%) are left out. Calls follow the shape of the dose curve; as a rule, active = well fitted inhibition curve with a large enough effect; inconclusive = small, poorly fitted or top-dose-only effect; inactive = no such curve, though single readings can be large or run the other way. This excerpt belongs to a sample that is enriched for actives. Where a structure was tested more than once in an assay, its records may differ in their call.
Potency is read from the fitted curve at half-maximal effect.

Rap guanine nucleotide exchange factor 3 (Homo sapiens), sequence (O95398 whole entry, looked up): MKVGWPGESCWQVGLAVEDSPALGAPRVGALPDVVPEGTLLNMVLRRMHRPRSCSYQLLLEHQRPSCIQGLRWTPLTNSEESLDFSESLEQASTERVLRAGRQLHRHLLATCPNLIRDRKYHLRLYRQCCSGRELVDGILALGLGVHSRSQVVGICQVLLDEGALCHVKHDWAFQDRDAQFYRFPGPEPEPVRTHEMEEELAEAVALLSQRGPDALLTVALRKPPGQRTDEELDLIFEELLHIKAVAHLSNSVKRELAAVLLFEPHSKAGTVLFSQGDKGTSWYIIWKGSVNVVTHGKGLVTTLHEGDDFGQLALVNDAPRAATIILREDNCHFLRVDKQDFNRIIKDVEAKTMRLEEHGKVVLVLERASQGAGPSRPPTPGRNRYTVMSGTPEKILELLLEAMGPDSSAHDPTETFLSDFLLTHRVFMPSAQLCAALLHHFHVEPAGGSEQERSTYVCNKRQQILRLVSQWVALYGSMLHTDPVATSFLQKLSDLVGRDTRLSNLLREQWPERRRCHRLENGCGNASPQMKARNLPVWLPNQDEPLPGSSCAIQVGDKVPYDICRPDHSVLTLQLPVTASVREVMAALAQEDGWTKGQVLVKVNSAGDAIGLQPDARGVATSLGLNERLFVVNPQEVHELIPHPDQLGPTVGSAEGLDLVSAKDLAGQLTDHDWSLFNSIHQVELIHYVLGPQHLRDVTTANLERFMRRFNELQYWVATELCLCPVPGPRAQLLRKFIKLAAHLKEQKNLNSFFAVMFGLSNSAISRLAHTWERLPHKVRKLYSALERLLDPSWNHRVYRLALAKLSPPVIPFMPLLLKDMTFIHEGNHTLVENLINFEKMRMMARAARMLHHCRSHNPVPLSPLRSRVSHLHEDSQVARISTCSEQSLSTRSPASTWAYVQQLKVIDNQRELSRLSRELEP

The target of this assay is Rap guanine nucleotide exchange factor 3 (Homo sapiens) (UniProt O95398). The assay can be described thus: Validation qHTS for antagonist of cAMP-regulated guanine nucleotide exchange factor 3 (EPAC1). Also: nearly all actives have a fitted effect of over 75% in size. As to conditions: EPAC1 Rap1B-BODIPY-GDP exchange, fluorescence; series mostly up to 150 µM. The text has this:
Assay Provider (PI): Xiaodong Cheng Ph.D.
The University of Texas Medical Branch, […], TX
In multi-cellular eukaryotic organisms, the effects of cAMP are transduced by two ubiquitously-expressed intracellular cAMP receptors, the classic protein kinase A/cAMP-dependent protein kinase (PKA/cAPK) and the more recently discovered exchange protein directly activated by cAMP/cAMP-regulated guanine nucleotide exchange factor (EPAC/cAMP-GEF). Both PKA and EPAC are ubiquitously expressed in all tissues, and an increase in intracellular cAMP levels will lead to the activation of both PKA and EPAC. Therefore, careful dissections of the individual role and relative contribution of EPAC and PKA within the overall cAMP signaling in various model systems are critical for further elucidating the mechanism of cAMP signaling. To date no EPAC-specific antagonists and agonist, as well as isoform-specific agonists have been reported, and developing EPAC-specific pharmacological probes to determine the physiological functions that EPAC play in the overall cAMP-mediated signaling remains a major challenge within the research field. Furthermore, identified regulators of EPAC may lead to new mechanism-based therapeutic strategies specifically targeting the EPAC / cAMP-signaling components as EPAC has been implicated to play important roles in major human pathological conditions such as diabetes, heart disease, and cancer.
This qHTS will be used to screen the Molecular Libraries Small Molecule Repository (MLSMR) as a concentration-titration series using the NCGC unique quantitative screening (qHTS) platform to find activators for EPAC1. In addition, this assay will also be used as a counterscreen for the EPAC2 qHTS. This fluorescent based assay is developed and validated for EPAC1 that measures exchange using EPAC effector Rap1 complex with BODIPY-GDP, a GDP analog with a tethered fluorophores. Activators are identified by monitoring the change in fluorescence signal as the exchanged free BODIPY-GDP has a reduced fluorescence compared to Rap1-bound BODIPY-GDP. Increase in signal (activation) is the desired outcome for the EPAC1 agonist while no activity in this assay is desired for the EPAC2 agonist counterscreen.
[1] de Rooij, J., Zwartkruis, F. J., Verheijen, M. H., Cool, R. H., Nijman, S. M., Wittinghofer, A., and Bos, J.L. (1998) Nature 396, 474-477.
Briefly, three uL of reagents (100 nM EPAC1, 250 nM RAP1B-BODIPY-GDP, 50 uM GDP) were dispensed into a 1536-well Greiner black solid-bottom medium binding assay plate. Controls and test compounds (23 nL) were transferred to the plate via a Kalypsys pin tool equipped with a 1536-pin array. The plates were centrifuged at 1,000 rpm for 15 seconds followed by 5 minute incubation at room temperature. The assay plates were read at 5 minute intervals for 30 minutes in the ViewLux plate reader using 480nm excitation and 540nm emission filters. The results were normalized to the […] positive control ATA and DMSO.
Regarding `O=[N+]([O-])c1cc(O)c(O)c([N+](=O)[O-])c1`, the Potency was 79.4 µM (active) and inactive. The same measure, in the same setting: the same measure for `CC(Cc1ccc2c(c1)OCO2)NO` (stereo not given): “inactive”; for `CC1Cc2ccccc2CN1` (stereo not given): “inactive”. On the same count and under the same terms, under `CNc1ccccc1C(=O)O` stands “inactive”. The same measure, in the same setting: under `N#C/C(=C\c1ccc(O)c(O)c1)C(N)=S` stands 89.1 µM (active); under `COc1cc(CC(C)N)cc(OC)c1OC` (stereo not given), “inactive”; under `C[N+](C)(C)CCOC(=O)C(O)(c1ccccc1)c1ccccc1`, “inactive”. For the compound `CC(=O)O.CC(=O)O.[Cd]`, the Potency entry was “inactive”. For the compound `CCC(C)C(=O)c1c(O)c(C)c2oc3c(C)c(O)c(C(=O)C(C)CC)c(O)c3c2c1O` (stereo not given), the Potency entry is “inactive”. Regarding `COc1cc2c(cc1OC)[C@@H]1C(=O)c3ccc4oc(C(C)C)cc4c3OC1CO2` (stereo not given in full), the Potency result is “inactive”. Consider `O[C@@H]1CCCC[C@@H]1N1CCC(c2ccccc2)CC1`, for which the Potency entry was “inactive”. Same read-out and setting: the same measure for `N#C/C(=C/c1ccc(O)c(O)c1)C(N)=S`: “inactive”.

Consider `NC(=O)[C@H](Cc1ccccc1)NC(=O)[C@H](Cc1c[nH]c2ccccc12)NC(=O)[C@@H]1CCCN1C(=O)[C@@H](N)Cc1ccc(O)cc1`, for which the activity change, negative = inhibition is 5.24% [at 15.3 µM] (inactive). As for `CN(C)C1C(=O)C(C(N)=O)=C(O)[C@@]2(O)C(=O)C3=C(O)c4c(O)cccc4[C@](C)(O)C3C(O)C12` (stereo not given in full), the Potency entry was “inactive”. For `CCC(=O)O[C@H]1[C@@H](N2CCCCC2)C[C@H]2[C@@H]3CC[C@H]4C[C@H](OC(C)=O)[C@@H](N5CCCCC5)C[C@]4(C)[C@H]3CC[C@@]21C`, the Potency result is “inactive”. As to `CC(C)=CCCC1(C)C=Cc2c(O)c3c(c(CC=C(C)C)c2O1)OC12C(=CC4CC1C(C)(C)OC2(C/C=C(/C)C(=O)O)C4O)C3=O` (stereo not given), the Potency is 63.1 µM (active). The same measure, in the same setting: under `CC(C)C1C(=O)N2CCC[C@H]2[C@]2(O)O[C@](NC(=O)[C@@H]3C=C4c5cccc6[nH]cc(c56)C[C@H]4N(C)C3)(C(C)C)C(=O)N12` (stereo not given in full) stands “inactive”. Regarding `O=[N+]([O-])c1ccc(F)c([N+](=O)[O-])c1`, the Potency entry is “inactive”. With `CC(CC(C#N)(c1ccccc1)c1ccccc1)N(C)C` (stereo not given), the Potency result was “inactive”. `Cl.Cl.Cl.Cl.Cl.Cl.N.N.N.N.NNNNN.NNNNN.O.O.[Ru].[Ru].[Ru]`: the Potency is 89.1 µM (active). For `CCOC(=O)[C@]12Cc3cc(OC)ccc3[C@H]1N(Cc1ccccc1)C(=O)c1cc(F)c(F)cc12`, the Potency result is “inactive”. Still for that read-out and setting: the same measure for `CCc1cccc(C)c1N(C(=O)CCl)C(C)COC` (stereo not given): “inactive”; for `Nc1ccccc1C(=O)O`: “inactive”. Still for that read-out and setting: under `O=[N+]([O-])c1cc(I)c(O)c(I)c1` stands “inactive”; under `O=c1ccc2cc(OC3OC(CO)C(O)C(O)C3O)c(O)cc2o1` (stereo not given), “inactive”. With `O=S(=O)(O)c1cc(O)ccc1O`, the Potency result is “inactive”. The same measure, in the same setting: the same measure for `COc1c2c(c(CC=C(C)C)c3oc(=O)c(-c4ccc(O)cc4)c(O)c13)OC(C)(C)C=C2`: “inactive”. As to `CN(CCC(N)CC(=O)NC1C=CC(n2ccc(N)nc2=O)OC1C(=O)O)C(=N)N` (stereo not given), the Potency result was “inactive”. Turning to `CN(C)CCc1c[nH]c2cccc(O)c12`, the Potency entry is “inactive”. Turning to `COC(=O)/C(C)=C\CC12OC(C)(C)C3CC(C=C4C(=O)c5c(OC)c6c(c(CC=C(C)C)c5OC431)OC(C)(CCC=C(C)C)C=C6)C2=O` (stereo not given), the Potency result is “inactive”. The same measure, in the same setting: under `O=C1CC[C@@]2(O)C3Cc4ccc(O)c5c4C2(CCN3CC2CC2)[C@H]1O5` (stereo not given in full) stands “inactive”; under `CC(=O)Oc1c2c(c(CC=C(C)C)c3c1C(=O)C1=CC4CC5C(C)(C)OC(C/C=C(\C)C(=O)O)(C4=O)[C@]15O3)OC(C)(CCC=C(C)C)C=C2` (stereo not given in full), 44.7 µM (active); under `N#CN`, “inactive”. On the same count and under the same terms, the same measure for `CC(C)CCCC1(C)C=Cc2c(O)c3c(c(CCC(C)C)c2O1)OC12C(CC4CC1C(C)(C)OC2(CCC(C)C(=O)O)C4O)C3=O` (stereo not given): 70.8 µM (active).

Consider `O=[N+]([O-])c1ccc(O)c([N+](=O)[O-])c1`, for which the Potency entry was “inactive”. For `N#CC(C#N)=Cc1ccc(O)c(O)c1`, the Potency entry is “inactive”. For `O=C1C(I)=CC(=C(c2cc(I)c(O)c(I)c2)c2ccccc2C(=O)O)C=C1I`, the Potency is 39.8 µM (active). The same measure, in the same setting: the same measure for `CC[C@]1(O)CC(O[C@@H]2CC(N(C)C)C(O)C(C)O2)c2c(cc3c(c2O)C(=O)c2c(O)cccc2C3=O)C1C(=O)OC` (stereo not given in full): “inactive”; for `CN[C@H]1C[C@@H](N)[C@H](O)[C@@H](O[C@@H]2O[C@H](CO)[C@H](O)[C@@H]3OC4(O[C@H]23)O[C@H](C(N)CO)[C@H](O)[C@H](O)[C@H]4O)[C@@H]1O` (stereo not given in full): “inactive”. With `O=C(Oc1ccccc1)N1CCC2(CC1)CCN(C(c1ccccc1)c1ccccc1)CC2`, the Potency result is “inactive”. For `CC(C)C[C@H]1C(=O)N2CCC[C@H]2[C@]2(O)O[C@](NC(=O)[C@@H]3C[C@@H]4c5cccc6[nH]cc(c56)C[C@H]4N(C)C3)(C(C)C)C(=O)N12`, the Potency entry was “inactive”. The same measure, in the same setting: under `COP(=S)(OC)Oc1ccc(S(N)(=O)=O)cc1` stands “inactive”.

`O=c1oc2ccccc2c(O)c1C(c1ccccc1O)c1c(O)c2ccccc2oc1=O`: the Potency entry was “inactive”. `O=CN1CC2CC(C1)c1cccc(=O)n1C2` (stereo not given): the Potency result is “inactive”.

Turning to `C[C@@]12CCC(O)C[C@H]1CCC1C2CC[C@]2(C)C(=O)CCC12` (stereo not given in full), the Potency result was “inactive”. Turning to `CC(=O)OC1CC(OC(C)=O)[C@]2(C)C(CC(OC(C)=O)[C@]3(C)C2CC[C@@]2(C)C(c4ccoc4)C[C@H]4O[C@]432)C1(C)C` (stereo not given in full), the Potency result is “inactive”.

On to `CC(C)(C)c1cc(O)ccc1O`, for which the Potency result is “inactive”. Still for that read-out and setting: the same measure for `CC(C)=CCCC1(C)C=Cc2c(O)c3c(c(CC=C(C)C)c2O1)OC12C(=CC4CC1C(C)(C)OC2(C/C=C(/C)C(=O)O)C4=O)C3=O` (stereo not given): 50.1 µM (active); for `O=C(N[C@H]1N=C(c2ccccc2F)c2cccc3c2N(CC3)C1=O)c1cc2ccccc2[nH]1`: “inactive”.

For the compound `Oc1cc2c(cc1O)[C@H]1c3ccccc3CN[C@H]1CC2`, the Potency entry was “inactive”.

For `O=C1OC(c2ccc(O)c(S(=O)(=O)O)c2)(c2ccc(O)c(S(=O)(=O)O)c2)c2c(Br)c(Br)c(Br)c(Br)c21`, the Potency is 14.1 µM (active). On to `O=c1oc2ccccc2c(O)c1C(CC(O)c1ccc(-c2ccc(Br)cc2)cc1)c1ccccc1` (stereo not given), for which the Potency was 100 µM (active). On the same count and under the same terms, the same measure for `Cn1cccc1-c1cccnc1`: “inactive”; for `O=C1C(Cl)=C(Cl)C(=O)C(Cl)=C1Cl`: 39.8 µM (active). As to `ClCCN(CCCl)/C(=C\c1ccccc1)c1ccnc2ccccc12`, the Potency result was “inactive”. Turning to `O=S(=O)(O)C(F)(F)C(F)(F)C(F)(F)C(F)(F)C(F)(F)C(F)(F)C(F)(F)C(F)(F)F`, the Potency was 35.5 µM (active). Same read-out and setting: under `CCOCN(C(=O)CCl)c1c(C)cccc1CC` stands “inactive”.

In the case of `O=c1oc2ccccc2c(O)c1Cc1c(O)c2ccccc2oc1=O`, the Potency result is “inactive”. Still for that read-out and setting: the same measure for `CCOC(=O)C1(c2ccccc2)CCCN(C)CC1` (stereo not given): “inactive”; for `O=S(=O)(O)C(F)(F)C(F)(F)C(F)(F)C(F)(F)F`: “inactive”.

Values taken from PubChem BioAssay AID1645882 (National Center for Advancing Translational Sciences (NCATS), 2021).
